Results reported in PubChem BioAssay (NCATS).
Inconclusive results are not listed. The source made the active and inactive calls. Unless noted, the call rests on the fitted dose curve; in most records, active means well fitted inhibition curve with a large enough effect; inconclusive means small, poorly fitted or top-dose-only effect; inactive means no such curve, though single readings can be large or run the other way.

Assays:
[1] = NS1 protein of Zika virus - qHTS assay to identify small molecule inhibitors in human HEK 293 cells (AID 1347053); further: series mostly up to about 46 µM; nearly all actives have a fitted effect of over 55% in size
In short: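 Inhibition of NS1 expression was scored in HEK 293 cells given compound 1 h ahead of MR766 virus (MOI = 0.5). Following 24 h at 37 C, two anti-NS1 antibodies generated a TR-FRET signal, scaled between uninfected and infected controls.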

[2] = qHTS for Inhibitors of the Functional Ribonucleoprotein Complex (vRNP) of Lassa (LASV) Arenavirus: LASV Primary Screen - GLuc reporter signal (AID 1347082; calls by dose curve; tested in HEK293 reporter line; further: series mostly up to about 57 µM; nearly all actives have a fitted effect of over 60% in size)
[3] = qHTS for Inhibitors of the Functional Ribonucleoprotein Complex (vRNP) of Lassa (LASV) Arenavirus: Viability assay - alamar blue signal for LASV Primary Screen (AID 1347083; calls by dose curve; tested in HEK293 reporter line; further: series mostly up to about 57 µM; nearly all actives have a fitted effect of over 80% in size)
[4] = qHTS for Inhibitors of the Functional Ribonucleoprotein Complex (vRNP) of Lymphocytic Choriomeningitis Arenaviruses (LCMV): Viability assay - alamar blue signal for LCMV Primary Screen (AID 1347085; calls by dose curve; tested in HEK293 reporter line; further: series mostly up to about 57 µM; nearly all actives have a fitted effect of over 80% in size)
[5] = target: Nucleoprotein (Lymphocytic choriomeningitis virus (strain Armstrong)) (UniProt P09992); assay: qHTS for Inhibitors of the Functional Ribonucleoprotein Complex (vRNP) of Lymphocytic Choriomeningitis Arenaviruses (LCMV): LCMV Primary Screen - GLuc reporter signal (AID 1347086; calls by dose curve; further: series mostly up to about 57 µM; nearly all actives have a fitted effect of over 70% in size)
Chain of Nucleoprotein (Lymphocytic choriomeningitis virus (strain Armstrong)) (P09992 whole entry, looked up): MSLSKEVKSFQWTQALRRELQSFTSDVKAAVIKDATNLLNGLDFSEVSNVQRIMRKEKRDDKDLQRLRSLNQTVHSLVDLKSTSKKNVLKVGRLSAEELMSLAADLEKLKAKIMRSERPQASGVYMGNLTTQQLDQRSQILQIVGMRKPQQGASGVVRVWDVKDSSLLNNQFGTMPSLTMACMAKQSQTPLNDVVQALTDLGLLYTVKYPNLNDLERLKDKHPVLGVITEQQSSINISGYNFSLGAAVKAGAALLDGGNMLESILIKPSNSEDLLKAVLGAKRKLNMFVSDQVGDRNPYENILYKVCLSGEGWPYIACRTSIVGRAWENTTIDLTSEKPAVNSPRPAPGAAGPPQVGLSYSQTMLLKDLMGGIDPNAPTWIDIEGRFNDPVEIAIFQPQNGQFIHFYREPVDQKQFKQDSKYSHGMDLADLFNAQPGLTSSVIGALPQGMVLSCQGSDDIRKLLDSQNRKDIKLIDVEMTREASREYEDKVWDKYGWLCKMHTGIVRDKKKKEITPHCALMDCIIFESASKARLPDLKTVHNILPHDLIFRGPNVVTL

Measured: Potency

Clc1ccc(C(OCCN2CCCCC2)c2ccccc2)cc1 (centres undefined)
inactive: all assays above

O=C(CCl)c1ccc(Cl)cc1Cl
inactive: all assays above

Clc1ccc(CSC(Cn2ccnc2)c2ccc(Cl)cc2Cl)cc1 (centres undefined)
inactive: [1] | [4] | [5]

O=C1CN2CCOC2(c2ccccc2Cl)c2cc(Cl)ccc2N1 (centres undefined)
inactive: all assays above

NC(=O)C1(N2CCCCC2)CCN(CCCN2c3ccccc3CCc3ccc(Cl)cc32)CC1
inactive: [2]

C[C@@H]1CN(C2CCC(C#N)(c3ccc(F)cc3)CC2)CC[C@]1(C(=O)O)c1ccccc1 (some centres undefined)
inactive: all assays above

CC1Sc2c(C(=O)O)c(=O)c3cc(F)c(N4CCNCC4)cc3n21 (centres undefined)
inactive: all assays above

CCOC(C(=O)OCCN(C)C)(c1ccccc1)c1ccccc1
inactive: all assays above

CN1CCc2cc(Cl)c(O)cc2[C@H]2c3ccccc3CC[C@@H]21
inactive: all assays above

CC(C)C(Br)C(=O)NC(N)=O (centres undefined)
inactive: all assays above

c1ccc2nc(N3CCNCC3)ccc2c1
inactive: all assays above

CCCC[N+]1(C)[C@@H]2CC(OC(=O)[C@H](CO)c3ccccc3)C[C@H]1[C@@H]1O[C@@H]12 (some centres undefined)
inactive: all assays above
